Laboratory results taken from PubChem BioAssay.
For some of these results: Results with a measured potency or affinity are listed apart. Records with an inconclusive call do not appear. Active and inactive are the calls of the source.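 Rule for the calls, unless noted: active = fitted dose curve reaches 40% lysis signal rise at or below the highest valid concentration tested for that sample; inconclusive = flat fit between 30% and 70%, or poor curve fit; inactive = signal falls, stays flat within 30%, or no crossing.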

Legend:
[1] = Cryptococcus neoformans growth inhibition, dose response, Alamar Blue, cherry-picks (AID 686998;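 active = falling signal with fitted half-maximal potency no higher than twice the top valid tested dose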)
[2] = inducers of Cryptococcus neoformans cell lysis, dose response, AK release luminescence, cherry-picks (AID 687000);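 note: luminescent detection of adenylate kinase leaking from lysed yeast; 0% = median neutral control signal and 100% = double that signal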
[3] = HepG2 cell cytotoxicity, dose response, cytotoxicity control, cherry-picks, set 2 (AID 687002;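 active = a dose-response fit showing signal loss, with half-maximal concentration no higher than twice the top tested dose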)
[4] = binders of probe aFSTL3 on microarray, primary screen, stem cell growth factor project, biochemical, small-molecule microarray, fluorescence 635/667 (AID 1064); details: higher = more signal;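 note: measures binding of the biotinylated anti-FSTL3 antibody to printed compounds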
[5] = binders from COS7 lysate, DM2A8 probe, primary screen, torsin A project, cell lysate, small-molecule microarray, fluorescence 635/667 (AID 1065); details: higher = more signal, COS7 lysate expressing mutant human TOR1A
[6] = binders of probe aFGF2 on microarray, primary screen, stem cell growth factor project, biochemical, small-molecule microarray, fluorescence 635/667 (AID 1067); details: higher = more signal;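 note: measures binding of biotinylated aFGF2 protein to printed compounds on slides; z-score merges feature fluorescence and signal-to-noise across triplicate slides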
[7] = binders of probe aFGF10 on microarray, primary screen, stem cell growth factor project, biochemical, small-molecule microarray, fluorescence 635/667 (AID 1071); details: higher = more signal;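 note: score merges 667 nm spot intensity and signal to noise from triplicate slides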
[8] = molecular target: Neurogenic locus notch homolog protein 2 (Homo sapiens) (UniProt Q04721); experiment: Notch2 binders on small-molecule microarrays, primary screen, biochemical, small-molecule microarray, 635 nm fluorescence, stem cell growth factors (AID 1073); details: Notch2 binding, higher = more signal
[9] = molecular target: Pro-neuregulin-1, membrane-bound isoform (Homo sapiens) (UniProt Q02297); experiment: NRG1 binders on small-molecule microarrays, primary screen, psychiatric disease protein project, biochemical, small-molecule microarray, fluorescence 635/667 (AID 1075); details: NRG1 binding, 635 nm fluorescence, higher = more signal;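 note: score combines 667 nm spot fluorescence with signal to noise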
[10] = tested on: Neuregulin-1 EGF-like domain; experiment: binders of neuregulin-1 EGF-like domain, primary screen, biochemical, small-molecule microarray, 635 nm fluorescence (AID 1081); details: small-molecule microarray binding, higher = more signal;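 note: binding of the protein to compounds printed on small-molecule microarray slides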
[11] = FRG1 promoter luciferase signal modulators, primary screen, FRG1 inhibition for FSHD, cell-based, C2C12 myotubes, firefly/Renilla luciferase, luminescence (AID 1084); details: higher = more signal, called active from +8 up or from −8 down
[12] = binders of probe aFST on microarray, primary screen, stem cell growth factor project, biochemical, small-molecule microarray, fluorescence 635/667 (AID 1086); details: higher = more signal;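 note: score merges 667 nm fluorescence with signal-to-noise of each printed compound spot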
[13] = binders of probe aHhip on microarray, primary screen, stem cell growth factor project, biochemical, small-molecule microarray, fluorescence 635/667 (AID 1087); details: higher = more signal;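 note: score merges spot fluorescence at 667nm with spot signal to noise ratio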
[14] = tested on: PRMT1 (protein arginine N-methyltransferase 1); experiment: PRMT1 binders on small-molecule microarrays, primary screen, biochemical, small-molecule microarray, 635 nm fluorescence (AID 1088); details: small-molecule microarray binding, higher = more signal;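 note: binding of Prmt1 protein to compounds spotted on small-molecule microarray slides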
[15] = yeast growth modulation, basal conditions, primary screen, YJM789 clinical isolate, OD600, 24 h (AID 1089);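 note: growth of clinical yeast isolate S. cerevisiae YJM 789 seeded 1000 cells per well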; details: S. cerevisiae YJM789 growth, higher = more signal, called active from +8 up or from −8 down
[16] = fission yeast growth modulation, primary screen, strain 972, OD600, 24 h, no modulator (AID 1090);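 note: basal condition with compound alone and no growth modifier present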; details: S. pombe 972 growth, higher = more signal, called active from +8 up or from −8 down
[17] = S. cerevisiae growth modulation with rapamycin, primary screen, strain BY4716, OD600, 96 h (AID 1091); details: higher = more signal, called active from +8 up or from −8 down
[18] = molecular target: Torsin-1A-interacting protein 2 (Homo sapiens) (UniProt Q8NFQ8); experiment: LULL1 binders on small-molecule microarray, primary screen, cell lysate, human LULL1 lysate, 635/667 nm fluorescence (AID 1092); details: hLULL1 lysate binding, 635 nm fluorescence, higher = more signal;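 note: probe is lysate of COS7 cells overexpressing human LULL1; score merges per-feature 667 nm fluorescence with signal-to-noise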
[19] = E. coli growth modulation, two-sided OD650, primary screen, E. coli filamentation project, strain DRC41, 24 h (AID 1093); details: OD650, 24 h, higher = more signal, called active from +8 up or from −8 down;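 note: MC1000 strain lacking acrAB efflux and sulA so SOS filamentation is blocked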

Chain of Pro-neuregulin-1, membrane-bound isoform (Homo sapiens) (Q02297 whole entry, looked up, the tested form may be a part, canonical isoform): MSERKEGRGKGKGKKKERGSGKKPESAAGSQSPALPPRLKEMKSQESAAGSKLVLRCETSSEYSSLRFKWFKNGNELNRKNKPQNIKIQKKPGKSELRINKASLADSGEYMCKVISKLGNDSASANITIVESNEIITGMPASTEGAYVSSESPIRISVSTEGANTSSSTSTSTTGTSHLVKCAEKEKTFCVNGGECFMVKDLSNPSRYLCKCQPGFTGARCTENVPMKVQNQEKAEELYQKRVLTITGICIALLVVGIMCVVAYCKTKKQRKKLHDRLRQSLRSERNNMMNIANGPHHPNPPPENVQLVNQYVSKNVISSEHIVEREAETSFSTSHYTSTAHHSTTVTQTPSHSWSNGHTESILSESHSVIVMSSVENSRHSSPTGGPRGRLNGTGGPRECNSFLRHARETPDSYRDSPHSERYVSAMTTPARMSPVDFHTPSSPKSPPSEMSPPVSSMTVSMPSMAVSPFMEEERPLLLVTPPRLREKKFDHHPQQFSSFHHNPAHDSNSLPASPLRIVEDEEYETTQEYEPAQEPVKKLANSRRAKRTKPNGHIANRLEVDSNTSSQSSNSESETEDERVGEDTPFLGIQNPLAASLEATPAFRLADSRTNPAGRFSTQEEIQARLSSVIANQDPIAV
Chain of Neurogenic locus notch homolog protein 2 (Homo sapiens) (Q04721 whole entry, looked up, canonical isoform): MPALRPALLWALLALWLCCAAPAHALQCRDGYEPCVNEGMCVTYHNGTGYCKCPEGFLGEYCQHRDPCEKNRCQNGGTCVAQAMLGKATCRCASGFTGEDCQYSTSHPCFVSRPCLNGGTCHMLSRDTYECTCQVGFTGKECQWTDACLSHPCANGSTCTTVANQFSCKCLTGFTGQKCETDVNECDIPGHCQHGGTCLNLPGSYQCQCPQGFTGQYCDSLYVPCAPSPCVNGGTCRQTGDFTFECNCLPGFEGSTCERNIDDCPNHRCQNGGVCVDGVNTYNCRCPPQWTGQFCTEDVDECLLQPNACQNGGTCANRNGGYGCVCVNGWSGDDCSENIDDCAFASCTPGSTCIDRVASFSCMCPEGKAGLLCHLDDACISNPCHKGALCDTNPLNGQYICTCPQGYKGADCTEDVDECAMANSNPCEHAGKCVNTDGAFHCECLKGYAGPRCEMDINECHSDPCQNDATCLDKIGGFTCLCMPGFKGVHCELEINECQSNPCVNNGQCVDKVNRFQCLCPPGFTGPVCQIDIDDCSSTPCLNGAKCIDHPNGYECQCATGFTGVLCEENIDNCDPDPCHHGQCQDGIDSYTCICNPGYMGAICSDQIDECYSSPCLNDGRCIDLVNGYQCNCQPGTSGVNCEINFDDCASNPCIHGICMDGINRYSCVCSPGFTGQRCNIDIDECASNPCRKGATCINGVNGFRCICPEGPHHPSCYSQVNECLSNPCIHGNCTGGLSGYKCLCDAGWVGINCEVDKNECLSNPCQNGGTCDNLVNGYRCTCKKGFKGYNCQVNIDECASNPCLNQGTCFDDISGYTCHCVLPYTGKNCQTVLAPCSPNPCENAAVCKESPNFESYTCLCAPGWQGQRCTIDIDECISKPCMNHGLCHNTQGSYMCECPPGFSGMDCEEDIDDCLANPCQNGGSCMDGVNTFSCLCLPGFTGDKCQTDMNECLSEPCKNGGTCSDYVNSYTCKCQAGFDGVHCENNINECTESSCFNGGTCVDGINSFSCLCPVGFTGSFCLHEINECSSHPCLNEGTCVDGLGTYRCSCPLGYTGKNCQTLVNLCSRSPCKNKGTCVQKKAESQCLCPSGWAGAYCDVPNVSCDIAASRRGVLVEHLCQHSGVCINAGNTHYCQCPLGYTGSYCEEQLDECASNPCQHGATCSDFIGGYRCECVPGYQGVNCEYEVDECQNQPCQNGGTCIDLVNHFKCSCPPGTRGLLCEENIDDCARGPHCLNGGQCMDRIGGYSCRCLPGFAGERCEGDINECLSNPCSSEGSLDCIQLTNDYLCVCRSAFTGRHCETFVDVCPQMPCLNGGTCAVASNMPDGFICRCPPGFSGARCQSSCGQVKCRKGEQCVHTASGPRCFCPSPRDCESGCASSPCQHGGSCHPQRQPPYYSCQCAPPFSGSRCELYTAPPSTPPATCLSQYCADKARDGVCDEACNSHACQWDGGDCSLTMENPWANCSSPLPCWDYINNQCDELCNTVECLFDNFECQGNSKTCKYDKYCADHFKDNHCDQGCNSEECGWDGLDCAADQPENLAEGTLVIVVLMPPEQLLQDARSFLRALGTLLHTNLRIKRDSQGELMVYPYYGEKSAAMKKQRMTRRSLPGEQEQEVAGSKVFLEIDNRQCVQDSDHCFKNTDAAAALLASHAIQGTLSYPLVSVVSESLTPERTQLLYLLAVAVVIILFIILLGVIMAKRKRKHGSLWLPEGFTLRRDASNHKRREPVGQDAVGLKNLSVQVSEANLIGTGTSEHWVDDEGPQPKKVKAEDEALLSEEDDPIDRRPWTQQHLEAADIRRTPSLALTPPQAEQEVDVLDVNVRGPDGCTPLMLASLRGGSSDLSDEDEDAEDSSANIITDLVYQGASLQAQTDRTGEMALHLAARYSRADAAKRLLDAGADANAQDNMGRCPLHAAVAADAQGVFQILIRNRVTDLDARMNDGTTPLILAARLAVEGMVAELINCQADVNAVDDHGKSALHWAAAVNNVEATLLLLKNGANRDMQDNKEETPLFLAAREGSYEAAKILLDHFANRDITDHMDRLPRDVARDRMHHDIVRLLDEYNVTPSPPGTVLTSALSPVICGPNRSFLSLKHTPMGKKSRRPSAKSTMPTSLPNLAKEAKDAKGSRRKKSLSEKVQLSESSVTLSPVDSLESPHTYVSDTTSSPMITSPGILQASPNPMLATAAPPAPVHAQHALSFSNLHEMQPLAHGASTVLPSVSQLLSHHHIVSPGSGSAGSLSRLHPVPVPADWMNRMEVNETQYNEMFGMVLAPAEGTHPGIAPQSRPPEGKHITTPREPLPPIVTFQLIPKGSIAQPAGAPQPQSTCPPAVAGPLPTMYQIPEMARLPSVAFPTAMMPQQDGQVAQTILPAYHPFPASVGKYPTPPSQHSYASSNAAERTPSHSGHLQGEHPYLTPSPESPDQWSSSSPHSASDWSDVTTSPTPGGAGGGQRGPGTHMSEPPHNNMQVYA
Chain of Torsin-1A-interacting protein 2 (Homo sapiens) (Q8NFQ8 whole entry, looked up): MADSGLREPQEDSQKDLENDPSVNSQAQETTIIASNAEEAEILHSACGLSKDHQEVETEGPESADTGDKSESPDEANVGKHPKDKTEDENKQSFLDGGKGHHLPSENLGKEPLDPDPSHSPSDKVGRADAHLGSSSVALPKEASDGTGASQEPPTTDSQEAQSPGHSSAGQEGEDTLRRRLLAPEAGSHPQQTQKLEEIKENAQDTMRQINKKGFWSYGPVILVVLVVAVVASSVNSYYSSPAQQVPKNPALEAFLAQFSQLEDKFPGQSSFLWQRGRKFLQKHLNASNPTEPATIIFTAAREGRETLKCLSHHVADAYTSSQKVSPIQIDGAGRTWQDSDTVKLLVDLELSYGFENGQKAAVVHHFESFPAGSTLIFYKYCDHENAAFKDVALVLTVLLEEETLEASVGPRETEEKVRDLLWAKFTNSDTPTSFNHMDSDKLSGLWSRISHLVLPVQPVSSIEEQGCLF

Row | SMILES | outcome [1] | outcome [2] | outcome [3] | composite z-score [4] | composite z-score [5] | composite z-score [6] | composite z-score [7] | composite z-score [8] | composite z-score [9] | composite z-score [10] | z-score [11] | composite z-score [12] | composite z-score [13] | composite z-score [14] | z-score [15] | z-score [16] | z-score [17] | composite z-score [18] | z-score [19]
1 | COc1ccccc1C(=O)Nc1ccc2c(c1)OC[C@H](C)N(C(C)=O)C[C@H](C)[C@H](OC)CN(C)C2=O | inactive | inactive | inactive | – | – | – | – | – | – | – | – | – | – | – | – | – | – | – | –
2 | CCOC(=O)C[C@H]1[C@H](OC(=O)c2ccc(-c3ccccc3)cc2)[C@@H](NC(=O)c2ccccc2)c2cc(OCCCO)ccc2N1C(=O)c1ccccc1 | – | – | – | -0.3 | 0.707 | 0.0216 | 0.281 | 0.741 | 0.622 | 0.773 | -0.867 (inactive) | 0.515 | 0.201 | 1.35 | -1.08 (inactive) | -1.94 (inactive) | -0.596 (inactive) | 1.69 | 2.17 (inactive)
3 | COC(=O)[C@@]1(CCC(=O)OC(C)(C)C)COC(c2ccc(OCCCO)cc2)=N1 | – | – | – | 1.47 | -1.53 | -0.212 | -1.92 | -1.89 | -0.312 | 0.256 | -0.44 (inactive) | -0.311 | -0.405 | -0.964 | -1.42 (inactive) | -0.502 (inactive) | -0.752 (inactive) | -0.771 | 0.989 (inactive)
4 | CCOC(=O)C[C@H]1[C@H](OC(=O)c2cc3ccccc3oc2=O)[C@@H](NC(=O)c2ccccc2)c2cc(OCCCO)ccc2N1C(=O)Cc1ccc(OC)cc1 | – | – | – | -0.297 | 0.682 | -0.038 | 0.575 | 0.81 | 0.147 | -0.1 | -0.265 (inactive) | 0.514 | 0.0302 | -0.0867 | -0.196 (inactive) | -1.08 (inactive) | -0.846 (inactive) | 0.239 | 2.9 (inactive)
5 | COc1ccc([Si](C)(C)[C@H]2[C@H](CC(=O)N(CCO)Cc3ccccc3)O[C@@]3(C(=O)N(Cc4ccc(N5CCC5=O)cc4)c4ccccc43)[C@@H]2C)cc1 | – | – | – | 0.278 | 0.323 | -0.128 | -1.07 | -0.741 | 1.02 | 0.469 | -2.75 (inactive) | -0.336 | -0.226 | 0.499 | 0.478 (inactive) | 0.617 (inactive) | 1.96 (inactive) | 0.953 | 1.48 (inactive)
6 | CC(C)C[C@@H]1NC(=O)[C@@H]2C[C@H](C(=O)NCCCCCNC(=O)CS)[C@H](c3cccc(OCCO)c3)N2C1=O | – | – | – | 0.0138 | 1.55 | -0.0332 | 0.355 | 0.947 | 1.35 | 1.29 | 0.152 (inactive) | 0.35 | -0.286 | 1.55 | -1.66 (inactive) | -0.926 (inactive) | -0.565 (inactive) | 2.23 | 2.24 (inactive)
7 | COC(=O)C(CC#Cc1ccc2c(c1)[C@]1(C(=O)N2)[C@H](C(N)=O)[C@H]2C(=O)O[C@H](c3ccccc3)[C@H](c3ccccc3)N2[C@@H]1c1ccc(O)cc1)C(=O)OC | – | – | – | -0.343 | -0.067 | -0.245 | -1.28 | -0.618 | 0.205 | 0.699 | -0.117 (inactive) | -0.882 | 0.384 | -0.95 | 0.337 (inactive) | -1.04 (inactive) | 0.484 (inactive) | 0.0509 | 1.61 (inactive)
8 | C=CCN1C(=O)[C@@]2(O[C@@H](CCO)[C@H]([Si](C)(C)c3ccc(OC)cc3)[C@H]2C)c2cc(N(C=O)c3ccccc3)ccc21 | – | – | – | 0.156 | 0.24 | -0.125 | 0.461 | 0.555 | 0.657 | 0.904 | -1.06 (inactive) | 0.143 | 0.154 | 1.11 | 0.551 (inactive) | -0.67 (inactive) | 21 (active) | 0.586 | 1.85 (inactive)
9 | C=C(/C(=C/C[C@H](OC(C)=O)c1cccc(OCCO)c1)c1cc(C(=O)OC)ccc1OC)C(C)C | – | – | – | 0.037 | 0.0106 | -0.128 | 0.437 | -1.02 | 1.04 | 0.274 | -0.698 (inactive) | -0.24 | 0.0623 | 0.359 | 0.0359 (inactive) | -1.37 (inactive) | -0.954 (inactive) | 0.41 | 1.73 (inactive)
10 | COC(=O)C1=CC(c2ccc(CO)cc2)=CC(C2CC2)N(C)C=C1C(=O)OC (stereo not drawn) | – | – | – | 0.315 | 0.903 | -0.0538 | -0.0649 | 0.115 | 1.61 | 0.97 | -1.67 (inactive) | 0.0593 | -0.0994 | 1.31 | -5.61 (inactive) | -4.93 (inactive) | -2.41 (inactive) | 2.6 | 0.585 (inactive)
11 | C=C1C=C(Br)C2(OCCCO2)[C@H]2OC12 (stereo partly drawn) | – | – | – | -0.199 | 0.249 | -0.128 | 0.325 | -0.175 | -0.188 | -0.221 | 1.04 (inactive) | 0.206 | 0.0274 | -0.83 | -0.23 (inactive) | -0.54 (inactive) | 0.405 (inactive) | -0.38 | 0.294 (inactive)
